High-throughput results deposited in PubChem BioAssay by Sanford-Burnham Center for Chemical Genomics.
eIF4H FP inh: human eIF4H binding inhibitors, primary screen, translation initiation inhibitor project, biochemical, uHTS, fluorescence polarization | Eukaryotic translation initiation factor 4H (Homo sapiens), Q15056 | eIF4H fluorescence polarization binding assay | inhibition, % at 35 µM | 290,000 tested, 0.94% active;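 also: calls also rest on retests at 20 µM and on dose response follow-up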
PHOSPHO1 block: PubChem AID 1565; Phosphoethanolamine/phosphocholine phosphatase (Homo sapiens), Q8TCT1; recombinant PHOSPHO1, absorbance phosphatase assay; inhibition, % at 13.3 µM; 290,000 tested, 1.1% active; in the data active = inhibition above about 60%
PABP polyA inh: PABP poly(A) RNA binding inhibitors, primary screen, biochemical, fluorescence polarization, uHTS; Polyadenylate-binding protein 1 (Homo sapiens), P11940; inhibition, % at 35 µM; 290,000 tested, 1% active; AID 2014, 2009;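 also: calls also rest on retests at 20 µM and on dose response follow-up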
Target sequence (P11940 whole entry, looked up): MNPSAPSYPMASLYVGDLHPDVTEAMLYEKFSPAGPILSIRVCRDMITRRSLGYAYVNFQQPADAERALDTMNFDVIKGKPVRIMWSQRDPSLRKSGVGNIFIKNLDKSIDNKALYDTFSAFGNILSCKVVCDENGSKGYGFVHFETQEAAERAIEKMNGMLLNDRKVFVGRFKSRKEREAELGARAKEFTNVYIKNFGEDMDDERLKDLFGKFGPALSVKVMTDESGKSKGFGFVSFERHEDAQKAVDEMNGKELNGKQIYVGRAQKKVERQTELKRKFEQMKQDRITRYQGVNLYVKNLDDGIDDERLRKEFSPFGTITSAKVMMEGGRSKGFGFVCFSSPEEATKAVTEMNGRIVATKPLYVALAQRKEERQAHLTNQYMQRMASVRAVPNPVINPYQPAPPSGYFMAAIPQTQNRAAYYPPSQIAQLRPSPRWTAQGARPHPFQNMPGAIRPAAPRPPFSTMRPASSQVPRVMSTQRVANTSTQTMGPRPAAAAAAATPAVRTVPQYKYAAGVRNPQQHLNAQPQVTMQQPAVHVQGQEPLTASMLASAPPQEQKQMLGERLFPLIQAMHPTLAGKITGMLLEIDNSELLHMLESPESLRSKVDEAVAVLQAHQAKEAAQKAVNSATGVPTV
MLLE-PAM2 inh: inhibitors of PABP1 MLLE–PAM2 peptide binding, primary screen, biochemical, fluorescence polarization, FITC-PAM2, GST-MLLE. 360,000 tested, 0.36% active. Polyadenylate-binding protein 1 (Homo sapiens), P11940. inhibition, % at 20 µM; in the data active = inhibition above about 35%, passing the limit was not always enough;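 also: plate controls were DMSO wells with GST-MLLE for no effect and wells lacking GST-MLLE protein for full effect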
CRFBP-R2 block: antagonists of CRF-BP/CRF-R2 complex, primary screen, cell-based, HEK293, calcium dye fluorescence, uHTS | 350,000 tested, 0.59% active | inhibition, % at 11.8 µM | CRF-induced calcium fluorescence;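 active = inhibition of the ligand-induced calcium signal above about 50% at the single tested concentration, limit read from the data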
An asterisk follows results filed as active; · = no result shown; + = active, no number. In the library only some 2.6% were active in any assay of this set; here they are far more common. Unless noted, no rule for the calls is given here.

SMILES	eIF4H FP inh	PHOSPHO1 block	PABP polyA inh	MLLE-PAM2 inh	CRFBP-R2 block
COc1cc(/C=C2\C(=O)N(c3ccccc3)N=C2C)ccc1Oc1ccc([N+](=O)[O-])cc1[N+](=O)[O-]	+	-22.0	51.5*	3.6	-30.9
CCCCOc1ccc(-c2nc(SCC(N)=O)n[nH]2)cc1	0.2	14.7	2.6	-7.8	38.8
CCOC(=O)Cc1csc(NC(=S)NC(=O)c2ccccc2Br)n1	4.8	-9.8	-0.7	38.9*	15.4
Cn1c2ccccc2c2nnc(SCc3nnc(-c4ccccc4)o3)nc21	-9.1	-1.1	51.4*	·	·
CCOC(=O)c1c(/N=C/c2ccc(O)cc2O)sc2c1CCC2	65.3*	-1.1	+	·	·
COc1ccc(OC(F)(F)F)cc1CC1(C)C(=O)Nc2ccc(S(=O)(=O)NC3CCCCC3)cc21 (centres undefined)	·	·	·	0.3	·
COc1cccc(NC(=S)NNC(=O)Cn2nc([N+](=O)[O-])cc2C)c1	16.6	30.5	0.2	2.1	-24.2
O=C(CSC1=NS(=O)(=O)c2ccccc21)Nc1ccccc1	3.1	88.1*	15.2	23.5	-21.4
COc1ccc(OCc2n[nH]c(=S)n2-c2ccc(C)cc2)cc1	-9.5	91.9*	0.9	2.2	3.1
O=C(/C=C/c1cc(Br)ccc1F)OCC(=O)N1CCOCC1	·	·	·	-2.4	-8.5
CCOC(=O)C1(C)CCCN(C(=O)Cc2ccc3ccccc3c2)C1 (centres undefined)	·	·	·	-0.7	·
COc1ccc(-c2cc(=O)oc3cc(OC(C)C(=O)NC(Cc4c[nH]c5ccc(O)cc45)C(=O)O)ccc23)cc1 (centres undefined)	9.0	18.7	23.9	1.6	-1.6
Cc1ccc(CN(C(=O)c2ccccc2[N+](=O)[O-])C2CCS(=O)(=O)C2)o1 (centres undefined)	-12.3	31.5	5.2	5.7	57.6*
O=C(CSc1nnc2ccccn12)NNC(=O)c1cccc(Cl)c1	·	·	·	-1.9	-16.4
O=S(=O)(NCC(c1cccnc1)N1CCN(Cc2ccccc2)CC1)c1ccc(F)cc1 (centres undefined)	-13.7	41.8	-12.0	-0.6	0.0
Cc1cc(=O)n(-c2ccc(C(=O)O)cc2)[nH]1	65.0*	-17.9	+	8.3	-3.9
Cc1sc2ncnc(NCc3cccs3)c2c1C	-9.6	32.3	6.2	-4.5	-13.6
COc1ccc(OC)c(Nc2nc(-c3cccs3)cs2)c1	3.3	-3.4	12.6	-15.7	-17.4
Cc1ccc2cc(C#N)c(N3CCCC3)nc2c1C	5.5	2.9	0.7	-11.6	16.9
CCCCNC(=O)CN1C(=O)c2cccc(N)c2C1=O	84.9*	57.8	85.7*	39.5*	-15.8
CCOC(=O)Cc1ccc(Nc2nc3cc(-c4sccc4C)sc3c(=O)n2C)cc1	·	·	·	-1.7	·
COc1ccc(-c2noc(CCC(=O)NC3CCCCCC3)n2)cc1OC	·	·	·	-78.1	5.0
COc1ccc(/C=C(\NC(=O)c2ccccc2)C(=O)N/N=C/c2ccncc2)cc1	-1.0	64.6*	-0.3	9.9	-8.8
CCOC(=O)CC1(NC(=O)C2CCC(=O)N(Cc3ccccc3OC)C2)CCCCC1 (centres undefined)	-12.7	65.8*	1.3	8.2	11.4
Cc1cc(OCC(=O)NNC(=O)c2cccnc2)cc(C)c1Cl	-4.7	26.5	6.2	3.4	-5.5
SMILES	eIF4H FP inh	PHOSPHO1 block	PABP polyA inh	MLLE-PAM2 inh	CRFBP-R2 block
Cc1c(C(=O)NCc2cccnc2)oc2ccccc12	1.6	6.6	4.3	-8.2	61.9*
CC(C)(C)OC(=O)N[C@H](C(=O)OC(C)(C)C)c1ccc2c(c1)OCO2	·	·	·	-4.2	3.9
CCOc1ccc2nc(NC(=S)N(C)C)sc2c1	8.4	90.9*	0.7	-43.1	9.3
CC1=NNC(=O)C1CC(=O)N/N=C/C(C)=C/c1ccccc1 (centres undefined)	72.7	17.2	+	-3.9	10.2
Nc1ccn([C@@H]2O[C@H](CNC(=O)[C@H]3CCC(=O)N3)[C@@H](O)[C@H]2O)c(=O)n1	·	·	·	7.5	-8.7
Nc1cc(OC(=O)c2ccco2)nn1S(=O)(=O)c1ccc(F)cc1	0.8	20.7	3.7	13.5	57.9*
CCCCc1ccc(NC(=O)C(=O)NCCN2CCN(Cc3ccc([N+](=O)[O-])cc3)CC2)cc1	-1.6	20.5	1.7	8.4	7.3
CC1(C(=O)NS(=O)(=O)c2ccc(Cl)cc2)CCN1C(=O)CCC1CCCC1 (centres undefined)	·	·	·	0.5	·
CC12CCC(=O)C=C1CCCC2=O (centres undefined)	·	·	·	-14.4	5.0
Cc1ccc(-n2nnnc2CNC(=O)C2CC(=O)N(c3ccc(F)cc3)C2)cc1C (centres undefined)	·	·	·	-1.5	-1.9
Cn1c(=O)c2cc(NC(=S)NC3CC3)ccc2n1Cc1cccc(C(F)(F)F)c1	·	·	·	-11.5	·
CCOC(=O)CCC(NC(=O)c1ccccc1C(=O)NC(CCC(=O)OCC)C(=O)OCC)C(=O)OCC (centres undefined)	-7.6	64.7*	9.3	-0.5	-31.5
Cc1ccc(NC(=O)Nc2nnc(-c3ccncc3)s2)cc1C	52.6	-14.7	7.1	-14.8	-15.9
Cc1ccc(CN2CC34C=CC(O3)C(C(=O)NCc3ccc5c(c3)OCO5)C4C2=O)cc1 (centres undefined)	-4.1	52.4	-14.9	3.6	-1.3
Cn1cc(S(=O)(=O)Nc2ccc(Br)cc2F)c(=O)n(C)c1=O	2.9	-11.0	7.5	-1.6	71.2*
CCOC(=O)c1c2ccc(OCC(=O)NN)cc2n2ccccc12	9.7	31.7	-0.4	58.0*	-14.4
COc1ccc2cc(/C=C/C(=O)c3ccco3)c(Cl)nc2c1	105.4	12.4	111.7	·	·
N#Cc1c(-c2ccco2)c2c([nH]c1=S)CCCC2	35.6	61.9*	-2.8	-12.9	2.4
C=CCn1c(COc2ccc(F)cc2)nnc1SCC(=O)NC(=O)NCc1ccco1	44.1	93.4*	39.5	-56.6	0.9
CCn1c(CCCCc2n[nH]c(=S)n2CC)n[nH]c1=S	-2.4	42.1	-1.6	13.3	20.9
COc1cc(C(=O)N2CCC2(C)C(=O)O)cc(OC)c1OC (centres undefined)	·	·	·	-3.4	·
O=C(Nc1ccc2c(c1)OCO2)c1ccc2sc([C@@H]3O[C@H](CO)[C@H](O)[C@H](O)[C@H]3O)nc2c1	·	·	·	1.1	·
CCn1c(SCC(=O)c2ccc(O)c(O)c2)nnc1-c1ccccc1	40.8	15.2	14.3	6.8	-4.4
COc1ccc(C(NC(=O)C2CCN(CCOc3ccc(Cl)cc3)CC2)c2cccs2)cc1 (centres undefined)	·	·	·	8.5	·
Cc1noc(C)c1-c1ccc(C(=O)Nc2ccccc2)c2occc12	·	·	·	-7.9	·
Cc1c(C(=O)NCC2CCCO2)sc2nc(-c3ccc(F)cc3)cn12 (centres undefined)	-3.9	13.1	-4.9	-10.9	55.7*
Cc1ccc(Nc2ccc(N)cc2S(=O)(=O)O)cc1	19.1	-1.1	21.8	8.4	-7.0
